Results published in PubChem BioAssay AID1654 (Sanford-Burnham Center for Chemical Genomics, 2009).
Hit rate of the full screen: of about 290,000 compounds, about 1,500 (0.52%) were called active. The sample holds actives, similar compounds and a random draw of the others, so the mix is not that of the screen. Cut-off read from the data, not from the text of the source: active = inhibition above about 50%; inactive = the rest.

These molecules were tested against Dual specificity protein phosphatase 3 (Homo sapiens) (UniProt P51452) (assay: inhibition of human DUSP3 activity – biochemical, absorbance, uHTS, primary screen (AID 1654)). Conditions: recombinant VHR phosphatase, pNPP absorbance, at 13.3 µM, hits give high values.
Sequence of Dual specificity protein phosphatase 3 (Homo sapiens) (P51452 whole entry, looked up): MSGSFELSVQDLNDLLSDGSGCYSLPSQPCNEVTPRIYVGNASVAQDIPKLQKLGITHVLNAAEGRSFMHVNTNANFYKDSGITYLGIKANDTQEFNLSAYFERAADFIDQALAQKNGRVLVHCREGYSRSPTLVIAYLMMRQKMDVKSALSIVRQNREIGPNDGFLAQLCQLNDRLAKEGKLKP

| SMILES | inhibition |
| --- | --- |
| O=C(COc1ccc(Br)cc1F)NC1CCN(Cc2ccccc2)CC1 | 4.7% (inactive) |
| Clc1ccc(Nc2ncnc3c2nnn3Cc2ccccc2)cc1 | 16.3% (inactive) |
| CC(C)CCNC(=O)C1CCCN(S(=O)(=O)c2ccc(F)cc2)C1 (configuration not stated) | 53.4% (active) |
| CCOc1cc(/C=C2\C(=N)N3N=C(C)SC3=NC2=O)ccc1OCCOc1ccccc1 | 17.9% (inactive) |
| O=C1Nc2cc(C(=O)N3CCN(c4ccc(F)cc4)CC3)ccc2NC1CSCc1cccc(F)c1 (configuration not stated) | -24.2% (inactive) |
| CC(Sc1nnc(-c2ccccc2F)n1C1CC1)C(N)=O (configuration not stated) | 11.3% (inactive) |
| CCCCNC(=O)C1CCCN(S(=O)(=O)c2ccc(S(=O)(=O)NCC(C)C)cc2)C1 (configuration not stated) | 6.5% (inactive) |
| Cc1cc(C)cc(NC(=O)C2CCCN2S(=O)(=O)c2cccc3cccnc23)c1 (configuration not stated) | -42.1% (inactive) |
| Cc1cc(=O)oc2c3c(cc(OCC(=O)NCc4ccccn4)c12)OC(C)(C)CC3 | -2.9% (inactive) |
| COc1ccc(NC(=S)N2CCCC(CO)C2)c(OC)c1 (configuration not stated) | -17.2% (inactive) |
| CN(CC(=O)Nc1ccc(Cl)cc1)C(=O)CNC(=O)c1ccc2ccccc2c1 | 27.9% (inactive) |
| Cc1ccc(NC(=O)C2CCCN2S(=O)(=O)c2cccc3cccnc23)c(C)c1 (configuration not stated) | -0.7% (inactive) |
| O=C(CNC(=O)c1cccnc1)N/N=C/c1cccnc1 | 17.2% (inactive) |
| CCOc1c(Br)cc(/C=C2\C(=O)N(CCC#N)N=C2C)cc1OC | 0.9% (inactive) |
| COc1ccc(S(=O)(=O)N2CCC(C(=O)N3CCCC3)CC2)cc1C | -11.4% (inactive) |
| CN(Cc1ccccc1)CC(O)COc1ccc(CNCc2cc3ccccc3s2)cc1 (configuration not stated) | 55.5% (active) |
| CCOc1ccc(N(CC(=O)NCc2ccc(OC)cc2)S(=O)(=O)c2c(C)noc2C)cc1 | 30.2% (inactive) |
| COc1ccc(N2CCN(C(=O)c3ccc(N4CCCCS4(=O)=O)cc3)CC2)cc1 | 21.1% (inactive) |
| CN(CC(=O)Nc1c(Cl)cccc1Cl)C(=O)c1ccncc1 | 2.5% (inactive) |
| O=C(Nc1nnc(-c2ccc(Cl)cc2)o1)c1ccccc1Br | 41.9% (inactive) |
| CCOC(=O)CCc1c(C)c2ccc(OCc3nn[nH]n3)c(C)c2oc1=O | -7.7% (inactive) |

| SMILES | inhibition |
| --- | --- |
| CCCn1nnnc1NCc1ccc(CC)cc1 | 10.8% (inactive) |
| COc1cc(C(=O)NCc2ccncc2)cc(Br)c1OCc1ccccc1 | 50% (active) |
| CCOc1ccc(-n2c(SCC(=O)Nc3ccc(OC)cc3)nc3sc4c(c3c2=O)CCN(C)C4)cc1 | 5.3% (inactive) |
| Cc1ccc(OCC(=O)OC(C)CN(C)Cc2ccccc2)cc1 (configuration not stated) | -3.9% (inactive) |
| COc1cc(C(=O)N2CCN(C3CCC(C)CC3)CC2)cc(OC)c1OC (configuration not stated) | 16.6% (inactive) |
| CCC(CC)C(=O)N1CCN(c2cccc(C)c2C)CC1 | -4.1% (inactive) |
| CCOc1cccc(-c2nnc(SCC(=O)NC3CC3)n2C)c1 | 24% (inactive) |
| OC(CNCc1ccc2c(c1)OCO2)COc1ccccc1 (configuration not stated) | 0.8% (inactive) |
| COc1ccc(-c2cc(C(=O)N(C)Cc3ccccc3)c3ccccc3n2)cc1 | 12.2% (inactive) |
| COc1ccccc1S(=O)(=O)c1c(C)cc(C)[nH]c1=O | 8.8% (inactive) |
| Cc1cccc2nc(CNc3ccc(F)cc3)cn12 | -14.9% (inactive) |
| O=C(CCS(=O)(=O)c1ccc2c(c1)NC(=O)CS2)NCc1ccccc1Cl | 25.2% (inactive) |
| CCOc1ccc(NC(=S)N2CCC(NC(=O)c3ccccc3)CC2)cc1 | 20.4% (inactive) |
| CC(=O)Nc1ccc(NC(=O)CSc2nnnn2-c2ccccc2F)cc1 | 30% (inactive) |
| CC(=O)N1c2ccc(S(=O)(=O)N3CCC(C(=O)NCc4ccc(F)cc4)CC3)cc2CC1C (configuration not stated) | 34.4% (inactive) |
| COc1ccc(CNC(=O)CN(c2ccc(OC)c(Cl)c2)S(=O)(=O)c2ccc(C)cc2)cc1 | 59.1% (active) |
| CCOC(=O)c1nc(N)sc1C(=O)OCC | 50.8% (active) |
| CCOc1ccc(CCNC(=O)CCc2nnc3ccc(N4CCCC4)nn23)cc1OCC | 21.2% (inactive) |
| CC(=O)N1CCN(CC(=O)Nc2ccc(C)c(F)c2)CC1 | 0.1% (inactive) |
| CCn1c(C(O)c2cc(OC)ccc2OC)nc2ccccc21 (configuration not stated) | -40.5% (inactive) |
| Cc1cc(/C=C2\SC(=O)N(C)C2=O)c(C)n1-c1cccc(C(=O)O)c1 | 15.5% (inactive) |

| SMILES | inhibition |
| --- | --- |
| CC1(C)CC(=O)C=C(Nc2ccccc2)C1 | -8.5% (inactive) |
| CNC(=O)COC(=O)c1cc(-c2ccc(OC)cc2)nc2ccccc12 | 11% (inactive) |
| CCc1ccc2nc3sc(C(=O)Nc4nnc(CC)s4)c(N)c3cc2c1 | 52.7% (active) |
| COc1cc(Cl)ccc1OCc1cc(C(=O)N(C)CCc2c(C)n[nH]c2C)no1 | 1.6% (inactive) |
| COCCNC(=O)C1CCN(C(=O)C2CC(=O)N(c3ccc(C)cc3)C2)CC1 (configuration not stated) | 50% (active) |
| CC1CCC2(CC1)NC(=O)N(CC(=O)c1ccc3c(c1)OCO3)C2=O (configuration not stated) | 5.4% (inactive) |
| Cn1c(SCC(=O)NC2CCCCC2)nnc1-c1cc2ccccc2o1 | 55.6% (active) |
| Nc1nonc1-n1nnc(C(=O)N/N=C\c2ccncc2)c1CN1CCCCC1 | 13% (inactive) |
| CCc1ccc(NC(=O)Cn2nnc(C(=O)NCc3ccc(OC)cc3)c2N)cc1 | -1.9% (inactive) |
| CC(=O)c1ccc(NC(=O)CCc2nnc3ccc(NCc4ccco4)nn23)cc1 | -9.1% (inactive) |
| O=C(O)c1cc(S(=O)(=O)N(Cc2ccccc2)c2ccccc2)ccc1Cl | 10.4% (inactive) |
| CCOc1ccccc1OCCCNCc1ccccc1 | 59.7% (active) |
| CC(C)c1ccc(NC2CCCN(C(=O)c3ccncc3)C2)cc1 (configuration not stated) | 13.7% (inactive) |
| COc1ccc(N2CCN(C(C)=C3C(=O)c4ccccc4C3=O)CC2)cc1 | 30.2% (inactive) |
| CCOc1ccc2c(c1)c(=O)c(S(=O)(=O)c1ccc(C)cc1)cn2CC | 52.5% (active) |
| Cn1c(C(=O)N2CCCC(C(=O)NCc3ccccc3)C2)cc2sccc21 (configuration not stated) | 22.8% (inactive) |
| O=C(O)C1CCC(CNS(=O)(=O)c2ccc(Br)cc2)CC1 (configuration not stated) | 13.3% (inactive) |
| CCOc1ncccc1C(=O)N(C)CC(=O)Nc1ccc(F)cc1 | 59.9% (active) |
| COc1cccc(-c2coc3cc4oc(=O)c(CC(=O)O)c(C)c4cc23)c1 | 57.3% (active) |
| Cc1ccc(CS(=O)(=O)CCC(=O)NC2CC2)cc1 | 9.9% (inactive) |
